Laboratory results published in PubChem BioAssay (NCATS).
Results filed as inconclusive are left out. Entries that show only a call come without a potency. A number with no mark means an inactive call. Active and inactive are the calls of the source. The call rests on the fitted dose curve; in most records, active means well fitted inhibition curve with a large enough effect; inconclusive means small, poorly fitted or top-dose-only effect; inactive means flat fitted curve, though single readings scatter.

Biological target: Glutathione peroxidase 1 (Homo sapiens) (UniProt P07203)
Sequence (P07203 whole entry, looked up): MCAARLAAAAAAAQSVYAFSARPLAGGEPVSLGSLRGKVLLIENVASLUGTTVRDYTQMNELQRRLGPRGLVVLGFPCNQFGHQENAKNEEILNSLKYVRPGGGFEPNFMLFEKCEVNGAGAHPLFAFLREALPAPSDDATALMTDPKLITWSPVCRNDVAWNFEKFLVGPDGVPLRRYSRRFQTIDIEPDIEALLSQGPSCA
Experiment: Primary qHTS Assay for Inhibitors of Recombinant Selenoprotein Glutathione Peroxidase 1 (GPX1) (AID 1845191); further: nearly all actives have a fitted effect of over 65% in size
Conditions: recombinant GPX1, GR-coupled NADPH fluorescence, 15 min; series mostly up to 48.8 µM; activity, negative = inhibition: at the top concentration
Outline: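 10 nM GPX1 + cpd, 30 min RT; start w/ 1 mM GSH, 0.5 mM cumene hydroperoxide, 0.5 mM NADPH, 100 nM GR, 0.01% BSA; buffer 50 mM Tris-HCl pH 7.5, 2 mM EDTA, 150 mM NaCl; Fl 340/450, 0 & 15 min.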

| Structure (SMILES) | activity, negative = inhibition | Potency | outcome |
| --- | --- | --- | --- |
| COc1c(Cl)cc2c([nH]c3cnccc32)c1NC(=O)c1cccnc1C | -1.49% |  |  |
| CN(C(=O)c1ccc(F)cc1C(F)(F)F)C1CCN(c2nnc(-c3ccnn3C)c3ccccc23)CC1 |  | inactive |  |
| Cc1n[nH]c(C)c1Cc1sc2c(c1C(=O)N1C[C@H](O)CO1)c(=O)n(C)c(=O)n2CC(C)C |  | inactive |  |
| CC(C)(N)C(=O)N[C@H](COCc1ccccc1)C(=O)N1CCC2(CC1)CN(S(C)(=O)=O)c1ccccc12 |  | inactive |  |
| COc1ccc(CC2=NN3C([C@@H](CCc4ccccc4)[C@@H](C)O)=NC(C)C3C(=O)N2)cc1OC (stereo partly drawn) |  |  | inactive |
| CNC(=O)c1ccc(C)c(-n2c(C)cc(OCc3ccc(F)cc3F)c(Br)c2=O)c1 |  |  | inactive |
| CN(C)c1ccc(C2Nc3ccc4ccccc4c3C3=C2C(=O)CC(C)(C)C3)cc1Br (stereo not drawn) |  | inactive |  |
| O=C(NOC[C@H](O)CO)c1ccc(F)c(F)c1Nc1ccc(I)cc1F |  |  | inactive |
| C[C@H](NC(=O)Cc1cc(F)cc(F)c1)C(=O)N[C@@H]1C(=O)N(C)c2ccccc2-c2ccccc21 |  | inactive |  |
| CN(C)C(=O)c1ccc(S(=O)(=O)c2ccc(NC(=O)[C@@](C)(O)C(F)(F)F)c(Cl)c2)cc1 |  | inactive |  |
| CCCS(=O)(=O)Nc1ccc(F)c(C(=O)c2c[nH]c3ncc(Cl)cc23)c1F |  |  | inactive |
| CCc1cc(Nc2nccc(-c3c(-c4ccc(OC)c(C(=O)Nc5c(F)cccc5F)c4)nc4ccccn34)n2)c(OC)cc1N1CCC(N2CCN(S(C)(=O)=O)CC2)CC1 |  | inactive |  |
| COc1ccccc1[C@H](c1cccc2ccccc12)[C@@](C)(C#N)C(=O)N1CCC(c2cccc(C(F)(F)F)c2)CC1 |  |  | inactive |
